Reference: PubChem BioAssay (NCI)
This is part of a sample that, as a whole, favours compounds with a hit. Of some 79,000 tested, about 15% had one in any assay. Values without a mark were called inactive. The source made the active and inactive calls. Cut-off read from the data, not from the text of the source: active = growth inhibition above about 70%; inactive = the rest.

What was measured:
[1] = NCI Yeast Anticancer Drug Screen. Data for the rad50 strain (AID 155);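 note: 0% = growth of vehicle-only cultures of the same strain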; details: S. cerevisiae rad50 strain growth inhibition; at 50.0 µM; stronger effect = higher value
Method in brief: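 DNA repair mutant yeast, compound exposure, growth read-out; inhibition is taken relative to vehicle.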

[2] = NCI Yeast Anticancer Drug Screen. Data for the mec2-1 strain (AID 157); details: S. cerevisiae mec2-1 strain, at 50.0 µM, stronger effect = higher value
Method in brief: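 Readout is yeast growth inhibition, normalised to vehicle-treated controls, in the mec2-1 strain exposed to compound.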

[3] = NCI Yeast Anticancer Drug Screen. Data for the sgs1 mgt1 strain (AID 161);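 note: 0% = growth of cultures given vehicle only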; details: S. cerevisiae sgs1 mgt1 strain, at 50.0 µM, stronger effect = higher value
Method in brief: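 Compounds are added to genetically altered yeast, and growth is compared with cultures given vehicle alone to give percent inhibition.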

[4] = NCI Yeast Anticancer Drug Screen. Data for the cln2 rad14 strain (AID 165);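 note: 0% = growth equal to vehicle treated cultures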; details: S. cerevisiae cln2 rad14 strain, at 50.0 µM, stronger effect = higher value
Method in brief: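 Relative to vehicle controls, growth inhibition of compound-treated cln2 rad14 yeast was recorded.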

[5] = NCI Yeast Anticancer Drug Screen. Data for the bub3 strain (AID 167); details: S. cerevisiae bub3 mutant strain, at 50.0 µM, stronger effect = higher value
Method in brief: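 In this screen, a yeast mutant lacking normal mitotic checkpoint function is challenged with compound. Relative growth versus vehicle gives the inhibition value.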

[6] = NCI Yeast Anticancer Drug Screen. Data for the mlh1 rad18 strain (AID 175); details: S. cerevisiae mlh1 rad18 strain growth inhibition; at 50.0 µM; stronger effect = higher value
Method in brief: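 Test agents were incubated with a yeast strain of defined genotype (DNA damage repair defect). Inhibition of growth was derived by comparison with vehicle-exposed cultures.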

SMILES | growth inhibition [1] | growth inhibition [2] | growth inhibition [3] | growth inhibition [4] | growth inhibition [5] | growth inhibition [6]
OCC(S)CS (stereo not given) | 17.4% | -26.4% | 12.6% | 2.9% | 9.55% | -13.4%
CCCCCCCC(=O)O.[Ni] | -15.1% | -0.6% | -2.3% | 8.45% | -18.4% | -18.5%
Cn1c(O)c(C=N)c(=O)[nH]c1=O | -4% | 3.35% | -1.65% | -15.7% | -8% | -8.3%
NCc1c[nH]c2ccccc12 | -25.1% | 4.8% | -22.7% | -12.8% | -16.5% | -9.7%
N#CC[CH2][Sn]([I])([c]1ccccc1)[c]1ccccc1 | 98.2% (active) | 98.8% (active) | 98% (active) | 98.5% (active) | 98.8% (active) | 98.1% (active)
C/C=C1/C[C@@H](C)[C@@](C)(O)C(=O)OCC2=CC[N+]3([O-])CC[C@@H](OC1=O)[C@@H]23 (stereo not given in full) | -0.9% | -17.4% | -3.4% | 10.7% | -15.9% | -53.6%
Cc1cc(S(=O)(=O)F)ccc1NC(=O)NCc1ccc(N2C(N)=NC(N)=NC2(C)C)cc1 | -6.25% | -18% | -3.95% | -37.7% | -9.4% | -8.3%
CC(C)c1cc2c(c(O)c1O)[C@@]1(C(=O)O)CCCC(C)(C)[C@@H]1CC2 | 91.8% (active) | 93.5% (active) | 93.3% (active) | 92% (active) | 92.3% (active) | 92.3% (active)
CN(C)C(=O)Sc1c(Cl)cc(Cl)cc1S(=O)(=O)F | 43.1% | 6.9% | 56% | 32.6% | -3.2% | 20.6%
C=[CH][Sn]([CH]=C)([c]1ccccc1)[c]1ccccc1 | -7.5% | -12.8% | -14.2% | -0.65% | -26.8% | 12.3%
Cc1ccc(NC(=O)/C=C/c2ccc([N+](=O)[O-])cc2)cc1S(=O)(=O)F | -2.05% | 27.9% | 30% | -5.6% | 45% | 15.2%
O=N[O-].O=N[O-].[NH2-].[NH2-].[NH2-].[NH2-].[Ni] | 0.55% | 7% | 19.6% | -48.7% | -14.8% | 13.3%
Nc1ccc(CCc2ccc(S(=O)(=O)F)cc2)cc1 | 94.8% (active) | 95.9% (active) | 98.3% (active) | 92.8% (active) | 92.7% (active) | 92.6% (active)
CCC(=O)OC1(c2ccccc2)CCN(CCC(=O)c2ccccc2)CC1C (stereo not given) | 48.6% | 36.6% | 47.8% | 38.6% | 27.1% | 37.3%
CS(=O)(=O)C(Cl)Cl | -1.5% | -4.75% | 0.75% | -2.45% | 6.3% | 19.8%
N#CC1(c2ccccc2)CCN(C2(c3ccccc3)CCCCC2)CC1 | -23.4% | -30.2% | -5.7% | 4.25% | -3.55% | -30.1%
S=C(N/N=C\c1cccc(I)c1)NC1CN2CCC1CC2 (stereo not given) | 19.1% | 3.25% | 14.4% | 14.8% | 3.2% | 13.9%
C=C1C(=O)OC2/C=C(\C)CC/C=C(/C)CC(OC(=O)/C(=C/CO)CO)C12 (stereo not given) | 6.3% | -11.6% | 14.7% | 13% | -6% | -54.7%
C#CCOCC(O)C[As](=O)(O)c1cccc(Cl)c1 (stereo not given) | 5.85% | 16.5% | 7.9% | -5.3% | 10.7% | -8.75%
Cn1c(=O)oc(=O)c2ccccc21 | -0.45% | -15.3% | -17.4% | -3.1% | -27.4% | 6.85%

SMILES | growth inhibition [1] | growth inhibition [2] | growth inhibition [3] | growth inhibition [4] | growth inhibition [5] | growth inhibition [6]
CN(C)c1ccc(/C=C/C=C\C2=CC(=C\C=C/C=C3C=CC(=[N+](C)C)C=C3)/Sc3ccccc32)cc1 | -36.4% | -45.9% | -63.7% | -29.6% | -27.4% | -55.3%
COc1ccc(/C=C(/C)[N+](=O)[O-])cc1OC | 99.3% (active) | 99.7% (active) | 99.3% (active) | 97.2% (active) | 99.7% (active) | 99.5% (active)
CCCCCC(=O)c1c(O)cc2c(c1O)C(=O)c1c(O)cc(O)cc1C2=O | 10.2% | 2.25% | 6.1% | 10.3% | 8.35% | -5.7%
Cc1cc(-n2c(/C=C/c3ccc(Cl)cc3)nc3cc(Cl)ccc3c2=O)on1 | -27.2% | -34.3% | -12.8% | -0.1% | -9.75% | -10.8%
CC1(C)OC2OCCC(N=[N+]=[N-])C2O1 (stereo not given) | 0.85% | -5.35% | -0.95% | -29.8% | -0.75% | -4.4%
O=c1[nH]c(=O)n(Cl)c(=O)n1Cl | 16.4% | 23.1% | 14.2% | 6.2% | 31% | 21.9%
OC[C@@H](O)[C@@H](O)CO | 3.2% | -0.25% | -12.1% | 15.2% | -5.55% | 10.1%
C=CCC1(O)CCC2C3CCC4=CC(=O)CCC4=C3C=CC21CC (stereo not given) | 26.9% | -7.35% | 20.4% | 19.9% | 21.5% | 21.6%
CC(C)=CCC/C(C)=N\N=C(N)N | 5.35% | -8.65% | -13.2% | -20.5% | -2.8% | -15.6%
O=c1n(Cc2ccccc2)c2ccccc2n1CC1CS1 (stereo not given) | 55.5% | 21.4% | 62.9% | 4.75% | 15.8% | 31.1%
O=[C-]CC(=O)c1ccccc1.O=[C-]CC(=O)c1ccccc1.[Fe+2] | -7.85% | 3.15% | 8.5% | 12% | -0.65% | 6.15%
CCOC(OCC)/C(=C\N(C)C)N=C(C#N)C#N | 0.95% | -2.4% | 5.35% | -35.4% | 3.25% | -2.05%
Cc1nc2ccccc2c(=O)n1-c1ccccc1 | -13.6% | -15.9% | 0% | 15.9% | 10.9% | -3.8%
c1ccc2c(c1)SCCC2NC1=NCCO1 (stereo not given) | -15.2% | -13.6% | -9% | 9.45% | 8.7% | -36.3%
C/C=C(\C)C1(CC)C(=O)NC(=O)N(C)C1=O (stereo not given) | 1.65% | 1.7% | 3.3% | -0.6% | -1.05% | -5.95%
CCCOC(=O)C(C)(C)C(OP(OCCC)OCCC)=C(C)C | -7.35% | 4.35% | -2.5% | -0.9% | 1.4% | 3.3%
CC1CCCCN1CCCN=C(N)N[N+](=O)[O-] (stereo not given) | 9.2% | -3.35% | 19.2% | 18.1% | 18.1% | -0.8%
O=S(=O)(F)c1cccc(Cl)c1C[P+](c1ccccc1)(c1ccccc1)c1ccccc1 | 25.5% | 3% | 13.7% | 12.7% | 25.5% | 41.4%
O=[N+]([O-])c1cc2n[nH]nc2c2nonc12 | 1.45% | 11.3% | 11.4% | -2.05% | 27.1% | 5.7%
CC(=O)[O][Sn]([CH2]C1CCCC1)([CH2]C1CCCC1)[CH2]C1CCCC1 | 99.3% (active) | 99.3% (active) | 99.4% (active) | 98.9% (active) | 99% (active) | 99.1% (active)
